Measured potencies and affinities stand elsewhere. Calls of active or inactive are those of the source.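 Rule for the calls: active = earlier screen potentiator hit that boosts the TRPC4 ion channel at some dose, with a dose response; inactive = no potentiation, no dose response, or not a prior hit.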
What follows are compounds tested against Short transient receptor potential channel 4 (Mus musculus) (UniProt Q9QUQ5) (assay: TRPC4 positive allosteric modulators, dose response, cell-based, HEK293 TRPC4/mu-opioid, Fluo-4 calcium, EC20 DAMGO (AID 434941;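 note: calcium entry triggered by an EC20 dose of DAMGO at the co-expressed mu-opioid receptor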)). Details: HEK293 TRPC4/mu-opioid cells, Fluo-4 calcium fluorescence; series mostly up to 20 µM; potentiation ratio: at the top concentration.
Chain of Short transient receptor potential channel 4 (Mus musculus) (Q9QUQ5 whole entry, looked up): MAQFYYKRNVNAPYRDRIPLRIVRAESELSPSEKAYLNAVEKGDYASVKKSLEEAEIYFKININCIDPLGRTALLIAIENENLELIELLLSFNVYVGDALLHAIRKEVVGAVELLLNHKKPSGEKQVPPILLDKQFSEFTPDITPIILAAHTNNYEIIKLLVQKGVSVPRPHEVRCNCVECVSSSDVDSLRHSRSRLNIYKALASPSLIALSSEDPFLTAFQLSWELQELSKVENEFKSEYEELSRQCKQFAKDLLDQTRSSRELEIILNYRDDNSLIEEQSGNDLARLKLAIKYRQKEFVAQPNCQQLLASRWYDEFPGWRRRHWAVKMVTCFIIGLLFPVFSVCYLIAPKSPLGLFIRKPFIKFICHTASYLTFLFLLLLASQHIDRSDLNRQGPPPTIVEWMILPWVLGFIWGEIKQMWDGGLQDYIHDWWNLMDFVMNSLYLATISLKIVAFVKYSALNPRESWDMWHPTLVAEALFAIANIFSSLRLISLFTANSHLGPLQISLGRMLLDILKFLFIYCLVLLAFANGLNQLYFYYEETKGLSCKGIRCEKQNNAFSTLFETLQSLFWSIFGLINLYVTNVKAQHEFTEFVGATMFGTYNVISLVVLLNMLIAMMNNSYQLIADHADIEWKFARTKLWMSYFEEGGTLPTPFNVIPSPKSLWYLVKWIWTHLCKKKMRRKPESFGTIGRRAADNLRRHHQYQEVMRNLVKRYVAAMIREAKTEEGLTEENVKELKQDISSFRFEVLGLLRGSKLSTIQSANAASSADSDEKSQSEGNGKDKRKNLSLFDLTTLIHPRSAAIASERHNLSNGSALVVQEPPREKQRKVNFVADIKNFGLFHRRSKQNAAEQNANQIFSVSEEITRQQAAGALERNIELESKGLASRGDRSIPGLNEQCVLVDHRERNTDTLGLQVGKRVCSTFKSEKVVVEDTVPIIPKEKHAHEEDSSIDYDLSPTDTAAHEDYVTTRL

Potentiation ratio, inactive:
COc1cc(/C=C2\C(=N)N3N=C(S(C)(=O)=O)SC3=NC2=O)ccc1OC(=O)c1cccs1 3.09, c1ccc(CN2CCN(c3nc4ccccc4s3)CC2)cc1 -7.39, COc1ccccc1N(C(=O)c1snc(C(N)=O)c1N)C(C(=O)NCc1ccccc1)c1ccc(O)cc1 (centres undefined) 1.13, Cc1ccc(SC(CC(=O)c2ccc(C(C)(C)C)cc2)C(=O)O)cc1 (centres undefined) 0.23, COc1ccc(C2CC(=O)c3cnc(N4CCN(Cc5ccccc5)CC4)nc3C2)cc1 (centres undefined) 28.7, CC(=O)Nc1ccc(S(=O)(=O)N2CCN(CCCOc3cc(C)ccc3C)CC2)cc1 0.98, COc1cc(/C=C/C(=O)OCC(=O)Nc2c(C)n(C)n(-c3ccccc3)c2=O)ccc1OCC#N 1.53, Cc1cc2oc(C(=O)N(Cc3ccco3)C3CCS(=O)(=O)C3)cc(=O)c2cc1Cl (centres undefined) -17, CCOCCCn1cnc2c(c1=O)c1nc3ccccc3nc1n2-c1ccc(C)cc1 0.42, O=C(c1ccccc1F)N1CCN(c2ccc([N+](=O)[O-])cc2-n2cccc2)CC1 0.32, CN(CC(=O)Nc1ccc(F)cc1)C(=O)COC(=O)c1ccccc1 3.57, O=C(NC1CC1)c1ccc2c(c1)N(Cc1ccc(Cl)cc1)CCS2 0.92, O=C(Nc1ccc2c(c1)OCO2)c1cnn2cccnc12 5.1, CCc1nc2ccccc2n1Cc1ccccc1F 0.66, CN(Cc1ccco1)C(=O)Cn1ncc2c([nH]c3ccccc32)c1=O -4.19, CN1CCN(NC(=O)Nc2cc(Cl)cc(Cl)c2)CC1 13.4, Cc1ccc2nc(C(=O)N3CCc4c([nH]c5ccccc45)C3c3ccccn3)cn2c1 (centres undefined) -6.33, Clc1ccc(N=C2SCC3CCCCN23)cc1 (centres undefined) 17.6, O=S(=O)(c1ccc(Oc2ccc(Br)cc2)cc1)N1CCOCC1 6.55, O=S(=O)(Nc1ccc(S(=O)(=O)Nc2cccc3ccccc23)cc1)c1ccccc1 1.52, COc1ccc(N(C(=O)c2snc(C(N)=O)c2N)C(C(=O)NC2CCCCC2)c2ccc(C)o2)c(OC)c1 (centres undefined) 1.63, Cc1ccc(S(=O)(=O)Nc2ccc(N=Nc3ccc(O)cc3)cc2)cc1 1, O=C(c1ccccc1)c1coc2ccc(O)c(CN3CCOCC3)c12 3.15, CCOc1ccc(N=CNc2ccc(OCC)cc2)cc1 -1.09, COCCSc1ccccc1C(=O)N1CCC(Cc2ccccc2)CC1 0.83, O=C(c1ccccc1F)N1CCN(c2ccc([N+](=O)[O-])c3cccnc23)CC1 12.6, Cc1ccc(NS(=O)(=O)c2cc(C(=O)N3CCc4ccccc4C3)ccc2Cl)cc1 1.26, CCn1cc(CN2CCC(n3nccc3NC(=O)CCOc3ccccc3)CC2)c(C)n1 -9.01, CCN1CCN(c2ccc(S(=O)(=O)N3CCCCC3)cc2NC(=O)COc2cc(C)ccc2Cl)CC1 3.27, CN(C)CCCCOc1cccc(Br)c1 0.57, CC(C)c1ccc(C(C)NCCS(=O)(=O)c2ccc(Br)cc2)cc1 (centres undefined) -22.5, COc1cc2c(C(=O)N3CCN(C)CC3)c(CSc3ccccc3)n(C)c2cc1Br 10.2, Cc1c(N2C(=O)/C(=C/c3ccccc3)SC2=S)c(=O)n(-c2ccccc2)n1C 0.88, Cc1n[nH]c(C)c1Cc1c(F)cccc1Cl 6.02, O=C(Nc1ccc([N+](=O)[O-])cn1)C1CCCCC1 1.19, O=c1[nH][nH]c(-c2ccccc2)c1C=Nc1ccc(F)cc1F 43.8, COc1ccccc1C1/C(=C(\O)c2ccc3c(c2)OCCO3)C(=O)C(=O)N1Cc1cccnc1 (centres undefined) 8, CCN(CC)CCSc1nnc2c3ccccc3n(Cc3ccccc3)c2n1 -23, CCCn1c(SCC(=O)N2c3ccccc3Sc3ccccc32)nc2c1c(=O)n(C)c(=O)n2C 14

Source: PubChem BioAssay
